Hits are enriched below; roughly 13% of the tested compounds scored in any of these assays.
MARV entry inh = qHTS for inhibitors of binding or entry into cells for Marburg Virus; 300,000 compounds, 1.8% hits; AID 540276, 2011; Marburg virus pseudotyped entry inhibition, cell reporter; Potency, µM (doses to about 37.8 µM), for the others: top-dose activity change, negative = inhibition, most hits filed as inhibitors; calls by dose curve; tested in HEK293 cells; note: potency is the fitted concentration of half-maximal effect; % is set by controls: 0 for no effect and ±100 for the full control effect
Shiga inhibitor = A qHTS for Small Molecule Inhibitors of Shiga Toxin. 290,000 compounds, 9.2% hits. Vero cells, Shiga toxin protein synthesis inhibition reporter. inhibition, % at 38.7 µM. AID 2315, 2010; in the data active = inhibition mostly above about 28%, no sharp cut-off; inactive = mostly below about 43%; note: 0% is about no effect
CHX counter = Cycloheximide Counterscreen for Small Molecule Inhibitors of Shiga Toxin; cell reporter, cycloheximide protein synthesis inhibition counterscreen; max response, %; 300,000 compounds, 12% hits; AID 2314, 2010; in the data active = max response mostly above about 13%, no sharp cut-off; inactive = mostly below about 14%; note: read at 38.3 µM for the half of the compounds with a filed dose; 0% is about no effect
HCV inhibitor = qHTS Assay for Inhibitors of Hepatitis C Virus (HCV); Huh7.5.1 HCVcc-Cre infection, luciferase reporter, 44 h; Potency, µM (series often up to 41.8 µM), inactives show at the highest dose activity change, negative = inhibition, actives largely listed as inhibitors; 340,000 compounds, 3.4% hits; active = well fitted inhibition curve with a large enough effect; inconclusive = small, poorly fitted or top-dose-only effect, or another doubt; inactive = no such curve, though single readings can be large or run the other way; note: potency is the fitted concentration of half-maximal effect; % is set by controls: 0 for no effect and ±100 for the full control effect
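Luciferase read-out (15 sec integration) after a 15 min room-temperature substrate step quantifies HCVcc-Cre infection. Cells, 1,000 per well, had compound added 4 h post-plating, then virus at ~0.5 moi, and were cultured 44 h.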
Lassa entry inh = qHTS for Inhibitors of binding or entry into cells for Lassa Virus; Lassa virus pseudotype entry inhibition, cell reporter; Potency, µM (titrated, usually from 37.9 µM), for inactives: at the top dose activity change, negative = inhibition, most hits filed as inhibitors; 300,000 compounds, 1.2% hits; AID 540256, 2011; calls by dose curve; tested in HEK293 cells; note: potency is the fitted concentration of half-maximal effect; % is set by controls: 0 for no effect and ±100 for the full control effect; nearly all actives have a fitted effect of over 50% in size
FMDV inh = High Throughput Screening for Foot and Mouth Disease Virus Antivirals; FMDV antiviral cell-based qHTS; Potency, µM (highest dose often 57.9 µM), without a hit: at the top dose activity change, negative = inhibition, actives largely listed as inhibitors; 410,000 compounds, 1.2% hits; calls by dose curve; tested in HEK293T cells; note: read-out not given here; potency is the fitted concentration of half-maximal effect; % is set by controls: 0 for no effect and ±100 for the full control effect; nearly all actives have a fitted effect of over 45% in size
* hit, by the source's call; [ ] = another dose, or the depositor's remark.

Screening Cc1ccc(NC(=O)c2ccc(OC(=O)c3cc4ccccc4o3)cc2)cc1 returned MARV entry inh -28%, Shiga inhibitor 81*, CHX counter 40*, HCV inhibitor 11%, Lassa entry inh -17% and FMDV inh 36%.
For O=C(NC1=NCCS1)c1cc2ccccc2o1 the results were MARV entry inh inconclusive, Shiga inhibitor 17, CHX counter 18*, HCV inhibitor 5%, Lassa entry inh inconclusive and FMDV inh -61%.
For O=C(NCc1ccccn1)Nc1ccc(Cl)cc1Cl the results were Shiga inhibitor 66*, CHX counter 37*, HCV inhibitor 9% and FMDV inh 66%.
Screening O=C(COc1ccc(Br)cc1CO)N1CCCc2ccccc21 returned MARV entry inh 1%[46.1 µM], Shiga inhibitor -1, CHX counter 0, HCV inhibitor -4%, Lassa entry inh -18%[46.1 µM] and FMDV inh 6%.
For O=C1c2ccccc2C(=O)N1CC(O)COc1ccccc1Cl (centres undefined) the results were Shiga inhibitor 91*, CHX counter 45*, HCV inhibitor 11% and FMDV inh 51%.
C/C(=N\OC(=O)c1ccc(Cl)cc1)c1sc(-c2ccccc2)nc1C was read as MARV entry inh inconclusive, Shiga inhibitor 22, CHX counter 19, HCV inhibitor 1%, Lassa entry inh 5% and FMDV inh 33%.
COCc1nnc(NC(=O)c2ccccc2[N+](=O)[O-])s1 was read as MARV entry inh 9%, Shiga inhibitor -10, CHX counter 0, HCV inhibitor 17%, Lassa entry inh 2% and FMDV inh 0%.
Screening C/C(=N\NC(=O)c1ccc(O)cc1)c1cc2ccccc2o1 returned MARV entry inh -1%[46.1 µM], Shiga inhibitor 59*, CHX counter 29*, HCV inhibitor inconclusive and FMDV inh 49%.
Screening O=[N+]([O-])c1ccc(-n2nnnc2-c2ccccc2)cc1 returned Shiga inhibitor -5, CHX counter 4, HCV inhibitor 3% and FMDV inh -4%.
COCCCNC(=S)N1CCN(c2nc(C)nc3sc4c(c23)CCCC4)CC1 was read as Shiga inhibitor 21, CHX counter -1, HCV inhibitor 10µM* and FMDV inh -23%.
Screening CN(C)S(=O)(=O)c1cccc(C(=O)Nc2ccccc2)c1 returned MARV entry inh 2%[46.1 µM], Shiga inhibitor 42, CHX counter 15, HCV inhibitor -28%, Lassa entry inh -3% and FMDV inh -3%.
CCOc1ccc(C(=O)Nc2ccc3nc(SCc4ccccc4)sc3c2)cc1 was read as MARV entry inh 2%[46.1 µM], Lassa entry inh 3%[46.1 µM] and FMDV inh 0%.
CCCc1cc(C(=O)Nc2cccc(Cl)c2C)no1 was read as MARV entry inh -2%[46.1 µM], Shiga inhibitor 66*, CHX counter 52*, HCV inhibitor 0%, Lassa entry inh -24% and FMDV inh 24%.
`CCCN(CCC)S(=O)(=O)c1cccc(C(=O)N=c2sccn2C)c1` gave MARV entry inh -20%, Shiga inhibitor 7, CHX counter -2, HCV inhibitor inconclusive, Lassa entry inh -11% and FMDV inh -10%.
Cc1ccsc1/C=C(\C#N)C(=O)NCc1cccnc1 was read as MARV entry inh inconclusive, Shiga inhibitor -11, CHX counter -1, HCV inhibitor 7%, Lassa entry inh 4% and FMDV inh 19%.
Screening O=C(O)c1cnc2ccccc2n1 returned MARV entry inh -35%, Shiga inhibitor -16, CHX counter -4, HCV inhibitor -5%, Lassa entry inh -15% and FMDV inh 6%.
CCc1nnc(NC(=O)c2ccc(-c3ccccc3F)o2)s1 was read as MARV entry inh 15%[46.1 µM], Shiga inhibitor 28, CHX counter 22*, HCV inhibitor -12%, Lassa entry inh inconclusive and FMDV inh 38%.
Screening COc1cc(OC)cc(C(=O)N2CCCc3ccccc32)c1 returned MARV entry inh -11%, Shiga inhibitor 85, CHX counter 24*, HCV inhibitor inconclusive and Lassa entry inh -12%.
Screening COc1ccc2cc(S(=O)(=O)c3ccccc3)c(=O)oc2c1 returned MARV entry inh 1%, Shiga inhibitor -11, CHX counter -2, HCV inhibitor 4% and FMDV inh -30%.

Bioassay records (PubChem)
